From PubChem BioAssay (NCI)
Compounds without any hit were thinned out: in the full panel of roughly 83,000, 20% have a hit.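 Method: cells in 96-well plates; compound added at one concentration; 48 h incubation; percent growth measured; values under 10 scored active.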 Activity calls are given as the source filed them.

Tests used:
Assay in all cases: NCI-60 one-dose screen, 48 h (100 = growth as untreated, 0 = no growth, -100 = all killed)
Conditions in all cases: 10 µM unless noted
NCI-H23 lung = tested on: NCI-H23 lung
NCI-H322M lung = tested on: NCI-H322M lung
HOP-62 NSCLC = tested on: HOP-62 NSCLC
NCI-H460 lung = tested on: NCI-H460 lung
HOP-92 NSCLC = tested on: HOP-92 NSCLC
NCI-H522 lung = tested on: NCI-H522 lung
A549/ATCC NSCLC = tested on: A549/ATCC NSCLC
786-0 renal = tested on: 786-0 renal
COLO 205 colon = tested on: COLO 205 colon
DU-145 prostate = tested on: DU-145 prostate
K-562 leukemia = tested on: K-562 leukemia
MALME-3M melanoma = tested on: MALME-3M melanoma
MDA-MB-231 breast = tested on: MDA-MB-231 breast
RXF 393 renal = tested on: RXF 393 renal
SF-268 CNS = tested on: SF-268 CNS
SF-295 CNS = tested on: SF-295 CNS
SF-539 CNS = tested on: SF-539 CNS
UACC-257 melanoma = tested on: UACC-257 melanoma
M14 melanoma = tested on: M14 melanoma
HCT-15 colon = tested on: HCT-15 colon

Measured: growth

COc1cc(CNC(=O)c2ccsc2Nc2ccnc(C(F)(F)F)c2)ccc1O
inactive: NCI-H23 lung 92.3% | NCI-H322M lung 95.3% | HOP-62 NSCLC 126% | NCI-H460 lung 102% | HOP-92 NSCLC 81.3% | NCI-H522 lung 87% | A549/ATCC NSCLC 100% | 786-0 renal 98.1% | COLO 205 colon 106% | DU-145 prostate 107% | K-562 leukemia 96.6% | MALME-3M melanoma 64.4% | MDA-MB-231 breast 102% | RXF 393 renal 106% | SF-268 CNS 94.1% | SF-295 CNS 104% | SF-539 CNS 102% | UACC-257 melanoma 107% | M14 melanoma 100% | HCT-15 colon 99.1%

Cc1nc(Nc2cn[nH]c2C(=O)Nc2ccc(CN3CCN(C)CC3)cc2)c2ccsc2n1
inactive: NCI-H23 lung 95.5% | NCI-H322M lung 88.1% | HOP-62 NSCLC 107% | NCI-H460 lung 109% | HOP-92 NSCLC 90.6% | NCI-H522 lung 72% | A549/ATCC NSCLC 66.9% | 786-0 renal 65.1% | COLO 205 colon 94.1% | DU-145 prostate 102% | K-562 leukemia 72.2% | MALME-3M melanoma 132% | MDA-MB-231 breast 82.4% | RXF 393 renal 61.7% | SF-268 CNS 88.2% | SF-295 CNS 118% | SF-539 CNS 78.4% | UACC-257 melanoma 98.3% | M14 melanoma 98.9% | HCT-15 colon 81%

CCOC(=O)C1(Cc2ccccc2)CCN(Cc2cccc(OC)c2O)CC1
inactive: NCI-H23 lung 18.3% | NCI-H322M lung 20.3% | HOP-62 NSCLC 12.9% | HOP-92 NSCLC 30.6% | NCI-H522 lung 17.1% | COLO 205 colon 10.2% | DU-145 prostate 10.8% | MALME-3M melanoma 12% | MDA-MB-231 breast 22.1% | HCT-15 colon 24%
active: NCI-H460 lung -13% | A549/ATCC NSCLC 2.47% | 786-0 renal 6.33% | K-562 leukemia 8.73% | RXF 393 renal -13.9% | SF-268 CNS 5.65% | SF-295 CNS -22.2% | SF-539 CNS 5.93% | UACC-257 melanoma -4.96% | M14 melanoma 2.78%

O=C(NCCCN1CCC(N2CCCCC2)CC1)C1=Cc2cc(Br)ccc2OC1
active: SF-295 CNS 3.29%
inactive: NCI-H23 lung 56.2% | NCI-H322M lung 69.2% | HOP-62 NSCLC 87.9% | NCI-H460 lung 13.8% | HOP-92 NSCLC 80.7% | NCI-H522 lung 31% | A549/ATCC NSCLC 49.1% | 786-0 renal 53.5% | COLO 205 colon 46.1% | DU-145 prostate 68.7% | K-562 leukemia 14.8% | MALME-3M melanoma 97.9% | MDA-MB-231 breast 17.6% | RXF 393 renal 52.3% | SF-268 CNS 50.2% | SF-539 CNS 87.4% | UACC-257 melanoma 59.8% | M14 melanoma 38.7% | HCT-15 colon 41.1%

O=C1Nc2ccccc2/C1=C/c1cccs1
inactive: NCI-H23 lung 92.5% | NCI-H322M lung 84.6% | HOP-62 NSCLC 83.5% | NCI-H460 lung 92.5% | HOP-92 NSCLC 75.3% | NCI-H522 lung 95.2% | A549/ATCC NSCLC 95.2% | 786-0 renal 94.1% | COLO 205 colon 107% | DU-145 prostate 103% | K-562 leukemia 114% | MALME-3M melanoma 93.6% | MDA-MB-231 breast 94.5% | RXF 393 renal 97.9% | SF-268 CNS 94.1% | SF-295 CNS 101% | SF-539 CNS 86.7% | UACC-257 melanoma 100% | M14 melanoma 97.3% | HCT-15 colon 78.8%

O=C(Nc1ccc(Br)cc1F)c1cc(I)ccc1O
inactive: COLO 205 colon 104% | DU-145 prostate 17.2% | K-562 leukemia 10.3% | MDA-MB-231 breast 32.3% | SF-268 CNS 12.7% | M14 melanoma 16.8% | HCT-15 colon 11.9%
active: NCI-H23 lung 4.95% | NCI-H322M lung 2.64% | HOP-62 NSCLC 0.452% | NCI-H460 lung 6.01% | HOP-92 NSCLC -27.7% | NCI-H522 lung -30% | A549/ATCC NSCLC 4.34% | 786-0 renal 2.92% | MALME-3M melanoma -20.4% | RXF 393 renal 1.53% | SF-295 CNS 0.923% | SF-539 CNS 9.06% | UACC-257 melanoma -12.9%

COC(=O)C1=C(C)NC(C)=C(C(=O)OC)C(N2C(=O)CCC2=O)C1 (stereo not given)
inactive: NCI-H23 lung 96.8% | NCI-H322M lung 91.2% | HOP-62 NSCLC 109% | NCI-H460 lung 101% | HOP-92 NSCLC 101% | A549/ATCC NSCLC 77.6% | 786-0 renal 99.2% | COLO 205 colon 114% | DU-145 prostate 90.1% | K-562 leukemia 35.8% | MALME-3M melanoma 80.8% | MDA-MB-231 breast 95.8% | RXF 393 renal 104% | SF-268 CNS 93.9% | SF-295 CNS 118% | SF-539 CNS 103% | UACC-257 melanoma 66.5% | M14 melanoma 85% | HCT-15 colon 78.4%
active: NCI-H522 lung 7.93%

Cc1cc(OC(=O)c2ccc([N+](=O)[O-])cc2)nc2[nH]c(=O)sc12
inactive: NCI-H23 lung 103% | NCI-H322M lung 110% | HOP-62 NSCLC 111% | NCI-H460 lung 105% | HOP-92 NSCLC 105% | NCI-H522 lung 96.8% | A549/ATCC NSCLC 103% | 786-0 renal 104% | COLO 205 colon 116% | DU-145 prostate 111% | K-562 leukemia 102% | MALME-3M melanoma 107% | MDA-MB-231 breast 103% | RXF 393 renal 108% | SF-268 CNS 97.5% | SF-295 CNS 103% | SF-539 CNS 98.5% | UACC-257 melanoma 104% | M14 melanoma 102% | HCT-15 colon 103%

O=C(/C=C/c1cccc(Cl)c1)OCc1ccc2cc1OCC#C/C=C\C#CCO2
inactive: NCI-H23 lung 102% | NCI-H322M lung 91.1% | HOP-62 NSCLC 100% | NCI-H460 lung 104% | HOP-92 NSCLC 150% | NCI-H522 lung 83.2% | A549/ATCC NSCLC 90.5% | 786-0 renal 100% | COLO 205 colon 106% | DU-145 prostate 119% | K-562 leukemia 81.9% | MALME-3M melanoma 99.7% | MDA-MB-231 breast 90.7% | RXF 393 renal 101% | SF-268 CNS 106% | SF-295 CNS 109% | SF-539 CNS 100% | UACC-257 melanoma 88.8% | M14 melanoma 103% | HCT-15 colon 102%

CC1(O)COCCCCOc2c(CN)cccc2NC(=O)c2nc(cnc2N)-c2ccc(cc2)S(=O)(=O)C(C)(C)C1 (stereo not given)
active: NCI-H23 lung -66.7% | NCI-H322M lung -1.9% | HOP-62 NSCLC -25.5% | NCI-H460 lung -61.9% | HOP-92 NSCLC -5.59% | NCI-H522 lung -40.5% | A549/ATCC NSCLC -52.8% | 786-0 renal -58% | COLO 205 colon -47.9% | DU-145 prostate -73.4% | K-562 leukemia 0.195% | MALME-3M melanoma -86.6% | MDA-MB-231 breast -76.3% | RXF 393 renal -76.2% | SF-268 CNS -66.6% | SF-295 CNS -90.3% | SF-539 CNS -93.4% | UACC-257 melanoma -66.4% | M14 melanoma -76.7% | HCT-15 colon -82.7%

O=c1oc2ccc(Cl)cc2c(=O)n1-c1cc(C(F)(F)F)cc(C(F)(F)F)c1
inactive: DU-145 prostate 14.4%
active: NCI-H23 lung -5.36% | NCI-H322M lung 3.4% | HOP-62 NSCLC -9.09% | NCI-H460 lung 1.5% | HOP-92 NSCLC -7% | NCI-H522 lung -14.3% | A549/ATCC NSCLC 6.11% | 786-0 renal -11.8% | COLO 205 colon -74.8% | K-562 leukemia 8.63% | MALME-3M melanoma -33.8% | MDA-MB-231 breast -21.9% | RXF 393 renal -5.99% | SF-268 CNS 3.66% | SF-295 CNS -65.1% | SF-539 CNS -5.73% | UACC-257 melanoma -14.7% | M14 melanoma -22.5% | HCT-15 colon -5.03%

N#Cc1c(N)nc2c(c1N)C(c1ccc(F)cc1)c1ccc(N)cc1O2 (stereo not given)
inactive: NCI-H23 lung 117% | NCI-H322M lung 150% | HOP-62 NSCLC 113% | NCI-H460 lung 110% | HOP-92 NSCLC 97.2% | NCI-H522 lung 86.4% | A549/ATCC NSCLC 101% | 786-0 renal 92.3% | COLO 205 colon 124% | DU-145 prostate 110% | K-562 leukemia 104% | MALME-3M melanoma 136% | MDA-MB-231 breast 118% | RXF 393 renal 92.3% | SF-268 CNS 105% | SF-295 CNS 83.1% | SF-539 CNS 103% | UACC-257 melanoma 102% | M14 melanoma 111% | HCT-15 colon 100%

Cc1ccc2nc(NC(=O)CSC(=S)N3CCN(c4ccccc4)CC3)sc2c1
inactive: NCI-H23 lung 83.7% | NCI-H322M lung 92.9% | HOP-62 NSCLC 105% | NCI-H460 lung 112% | HOP-92 NSCLC 82.6% | A549/ATCC NSCLC 94.6% | 786-0 renal 103% | COLO 205 colon 116% | DU-145 prostate 112% | K-562 leukemia 95.7% | MALME-3M melanoma 105% | MDA-MB-231 breast 101% | RXF 393 renal 108% | SF-268 CNS 101% | SF-295 CNS 104% | SF-539 CNS 104% | UACC-257 melanoma 108% | M14 melanoma 97.8% | HCT-15 colon 97%
active: NCI-H522 lung -81.8%

O=c1oc2ccc(Br)cc2c(=O)n1-c1ccc(Cl)cc1F
inactive: COLO 205 colon 21.5% | DU-145 prostate 16.4%
active: NCI-H23 lung 2.82% | NCI-H322M lung 5.97% | HOP-62 NSCLC 2.2% | NCI-H460 lung 2.87% | HOP-92 NSCLC -12.6% | NCI-H522 lung -1.53% | A549/ATCC NSCLC 8.23% | 786-0 renal -1.15% | K-562 leukemia 6% | MALME-3M melanoma -30.6% | MDA-MB-231 breast -22.6% | RXF 393 renal 4.25% | SF-268 CNS 8.43% | SF-295 CNS -58.4% | SF-539 CNS 4.14% | UACC-257 melanoma -10.6% | M14 melanoma -11.9% | HCT-15 colon 0.07%

O=C(Nc1ccc(F)cc1F)c1cc(I)ccc1O
inactive: 786-0 renal 12.3% | COLO 205 colon 77.8% | DU-145 prostate 19.1% | MDA-MB-231 breast 35.2% | SF-268 CNS 16.1% | SF-539 CNS 13.3% | M14 melanoma 16.7% | HCT-15 colon 15.9%
active: NCI-H23 lung 8.86% | NCI-H322M lung 8.13% | HOP-62 NSCLC 2.05% | NCI-H460 lung 6.03% | HOP-92 NSCLC -20% | NCI-H522 lung -12.4% | A549/ATCC NSCLC 6.86% | K-562 leukemia 9.06% | MALME-3M melanoma -17.6% | RXF 393 renal -1.12% | SF-295 CNS 1.39% | UACC-257 melanoma -9.13%
